Screens as filed in PubChem BioAssay.
Pol kappa inh-1: DNA polymerase kappa (human) inhibition | Q9UBT6 | purified Pol kappa, fluorescent DNA synthesis assay, 10 min | Potency, µM (top dose mostly 107 µM), inactives show top-dose activity, negative = inhibition, actives largely listed as inhibitors | 400,000 compounds, 0.53% hits | AID 588579; note: potency is the fitted concentration of half-maximal effect; % is set by controls: 0 for no effect and ±100 for the full control effect
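Readout: fluorescence, taken kinetically at 0 and 10 min. Conditions: 10 nM Pol kappa, 15 min RT compound preincubation, 50 nM substrate final. Controls: enzyme-free buffer wells.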
WRN inhibitor: inhibitors of human WRN helicase; 360,000 compounds, 0.46% hits; Potency, µM (doses to about 114 µM), for the others: at the highest dose activity change, negative = inhibition, usual class: inhibitors; AID 651768; WRN helicase unwinding, fluorescent forked duplex, kinetic; Q14191; note: potency is the fitted concentration of half-maximal effect; % is set by controls: 0 for no effect and ±100 for the full control effect; nearly all actives have a fitted effect of over 55% in size
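Kinetic red-fluorescence monitoring (525/598 nm) tracks WRN helicase activity after 100 nM fluorophore-quencher forked duplex and 2 mM ATP are added to 20 nM enzyme pretreated 15 min at room temperature with compound.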
Pol iota inh: inhibitors of human DNA polymerase iota; Potency, µM (doses to about 115 µM), without a hit: at the highest dose activity, negative = inhibition, actives largely listed as inhibitors; AID 588590; Pol iota fluorescent replication assay, 10 min; 390,000 compounds, 1% hits; note: potency is the fitted concentration of half-maximal effect
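Pol iota at 10 nM preincubated 15 min with compounds at room temperature; reaction started with fluorescent substrate, 50 nM final. Fluorescence read kinetically at 0 and 10 min; buffer-only wells as negative control.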
Pol eta inh-1: blocks human DNA polymerase eta activity. Q9Y253. recombinant Pol eta, fluorescent DNA replication assay. Potency, µM (series often up to 114 µM), inactives show at the highest dose activity change, negative = inhibition, actives largely listed as inhibitors. 390,000 compounds, 1.2% hits; note: potency is the fitted concentration of half-maximal effect; % is set by controls: 0 for no effect and ±100 for the full control effect
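Pol eta (10 nM) was preincubated with compounds for 15 min at room temperature, after which fluorescent replication substrate (50 nM final) was added to start the reaction. Fluorescence was read kinetically at 0 and 10 min.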
PI5P4Ka inh: PI5P4K alpha (human) kinase inhibition | PI5P4Kalpha enzyme, ADP-Glo luminescence, 60 min; hits give low values | P48426 | 330,000 compounds, 1.2% hits | AID 652105 | max response, %; active = max response of -50% or lower; inconclusive = between -30% and -50%; inactive = -30% or higher; note: value at the top dose of about 77 µM; % is set by controls: 0 for no effect and ±100 for the full control effect
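ADP-Glo luminescence end-point read after a 60 min room-temperature kinase reaction of PI5P4Kalpha plus substrate, initiated with ATP at 5 microM final. Buffer: 0.038 M HEPES pH 7.4, EGTA, 0.1% CHAPS, 5% DMSO.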
POLB inh: inhibitors of human DNA polymerase beta; P06746; Pol beta primer extension/strand displacement, fluorescence kinetic; Potency, µM (titrated, usually from 114 µM), for inactives: at the top dose activity change, negative = inhibition, hits mostly inhibitors; 340,000 compounds, 1.3% hits; note: potency is the fitted concentration of half-maximal effect; % is set by controls: 0 for no effect and ±100 for the full control effect
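Preincubation: enzyme (10 nM) with compound, 15 min, RT. Reaction: substrate added to 50 nM final. Reads: 0 and 10 min. Analysis: normalized, Hill fit.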
Pol kappa inh-2: confirmation of human DNA polymerase kappa inhibitors. 920 compounds, 76% hits. AID 720501. purified Pol-kappa, fluorescent strand-displacement substrate. shares compounds with Pol eta inh-1. Potency, µM, most hits filed as inhibitors; note: potency is the fitted concentration of half-maximal effect
Pol eta inh-2: Pol eta (human) inhibition, cherry-pick confirmation; shares compounds with Pol eta inh-1; 2,600 compounds, 64% hits; Potency, µM, actives largely listed as inhibitors; Pol eta primer extension, TAMRA/BHQ fluorescence, 10 min; note: potency is the fitted concentration of half-maximal effect
Active calls of the source: *; ? = inconclusive; nt = no result shown; ! = not active in a repeat; [ ] = remark or other dose. Hits are enriched below; roughly 2.8% of the tested compounds scored in any of these assays. Unless noted, calls come from the whole dose curve; as a rule, active = well fitted curve in the direction sought with a large enough effect; inconclusive = small, poorly fitted or top-dose-only effect, or another doubt; inactive = no such curve, though single readings can be large; an effect the other way counts as inactive or inconclusive.

SMILES	Pol kappa inh-1	WRN inhibitor	Pol iota inh	Pol eta inh-1	PI5P4Ka inh	POLB inh	Pol eta inh-2	others
O=C(Nc1ccc(Oc2ccccc2)cc1)c1csc([C@H]2C[C@H](O)[C@@H](CO)O2)n1	nt	-1.1%	nt	nt	0.1	nt	nt
CC(C)Sc1nc2sc3c(c2c2nnc(SCC(=O)NCc4ccco4)n12)CCCC3	-17.6%	-13.5%[11.6 µM]	?	4.47µM*	?	-10.9%	67.5*
COCCNC(=O)c1c(NC(=O)c2cc(=O)c3cc(C)cc(C)c3o2)sc2c1CCCC2	0.3%	nt	15.5%	-15.0%	nt	2.6%	nt
COc1ccccc1C(=O)Nc1cccc(OCc2cc(=O)n3ccccc3n2)c1	4.6%[60.1 µM]	nt	4.9%	-16.0%	nt	-3.6%	nt
CCOCCCN(Cc1ccco1)S(=O)(=O)c1cc2c(cc1Cl)NC(=O)CO2	0.8%[60.1 µM]	nt	?	79.4µM*	nt	?	?	Pol kappa inh-2=?
O=C(N/C=C/c1ccco1)OCc1ccccc1	-43.1%	-4.3%[11.6 µM]	?	?	-24.4	?	?
CC(=O)Nc1ccc(Nc2nc3ccccc3nc2NS(=O)(=O)c2ccc(Cl)c([N+](=O)[O-])c2)cc1	?	?	?	22.4µM*	-25.2	nt	?
COc1ccc(/C=N/Nc2nonc2N)cc1	0.8%	-8.4%	1.4%	-10.9%	nt	1.5%	nt
CCOC(=O)c1ccc(NC(=O)CSc2nccn2Cc2ccc(OC)cc2)cc1	-5.1%[60.1 µM]	nt	16.5%	-25.0%	nt	-10.4%	nt
Cc1cc(C=C2C(=O)c3ccccc3C2=O)c(C)n1-c1ccc(C(=O)O)cc1	?	?	35.5µM*	25.1µM*	-6.6	?	?
Cc1ccc(C)n1-c1cccc(-c2nn[nH]n2)c1	nt	nt	nt	nt	nt	nt	?
O=c1[nH]ccc2c(S(=O)(=O)N3CCCNCC3)cccc12	13.4%[60.1 µM]	nt	nt	nt	nt	nt	nt
COc1ccc(C=C2SC(=S)N(CCCN3CCOCC3)C2=O)c(OC)c1	nt	0.7%	nt	-15.1%	-13.0	nt	nt
Cc1cccc(C(C)C)c1NC(=O)c1ccc2c(c1)CCN2S(C)(=O)=O	3.6%	nt	-0.1%	4.5%	nt	10.3%	nt
O=C(Nc1ccc(S(=O)(=O)Nc2ncccn2)cc1)C12CC3CC(CC(Cl)(C3)C1)C2	?	-10.8%[11.6 µM]	?	17.8µM*	?	nt	30.1*	Pol kappa inh-2=16.8*
COc1cccc(/C=N/N2C(=O)CSC2=S)c1O	?	?	?	-9.1%	-55.0*	?	?
COc1ccccc1NC(=O)CSc1nc2sc(C)c(C)c2c(=O)n1C	-12.9%	0.2%	-45.3%	-27.6%	-2.3	45.0%	nt
CCOc1cc(-c2ccc3c(c2)OCO3)cc(=[O+]CC)c2c(C)oc(C)c12	50.1µM*	nt	50.1µM*	nt	nt	nt	47.8*	Pol kappa inh-2=?
CSc1ccc(/C=C2/C(=N)N3N=C(CC(=O)N4CCCC4)SC3=NC2=O)cc1	?	5.2%[11.6 µM]	79.4µM*	39.8µM*	-5.6	7.0%	?
CO/N=C(/C(=O)N[C@@H]1C(=O)N2C(C(=O)O)=C(CSc3nc(C)c(CC(=O)O)s3)CS[C@H]12)c1csc(N)n1	-2.8%[19.4 µM]	nt	nt	nt	nt	nt	nt
O=c1[nH][nH]c2cc(=O)n(-c3ccc(Cl)cc3)nc12	79.4µM*	?	?	?	-26.6	?	?	Pol kappa inh-2=16.8*
C/C=C/COC(=O)c1[nH]c2c(c1C)C(=O)CC(c1ccco1)C2 (stereo unspecified)	79.4µM*	?	?	22.4µM*	-28.9	22.4µM*	?
COC(=O)COc1ccc(C2Nc3c(Cl)ccc(C(=O)O)c3C3C=CCC32)cc1 (stereo unspecified)	?	22.4µM*	?	28.2µM*	-57.2*	?	47.8*
CCOc1ccc(N2C(=O)c3[nH]nc(-c4ccc(OC)cc4)c3C2c2cccs2)cc1 (stereo unspecified)	-5.3%	nt	?	nt	nt	-3.6%	nt
Cc1cc(S(=O)(=O)Nc2nc(CN3CCOCC3)nc3sc4c(c23)CCC4)cc(C)c1C	?	?	25.1µM*	17.8µM*	-29.8	nt	?	Pol kappa inh-2=?
SMILES	Pol kappa inh-1	WRN inhibitor	Pol iota inh	Pol eta inh-1	PI5P4Ka inh	POLB inh	Pol eta inh-2	others
CN(C)N=Nc1ccc(S(N)(=O)=O)cc1	-1.9%	8.1%	-10.7%	-15.6%	-6.6	68.5%	nt
CN1/C(=C\C=N\O)C(C)(C)c2ccccc21	0.0%	-6.3%	21.8%	0.0%	5.1	8.2%	nt
CCc1cc[n+](C2=C([O-])c3ccccc3C(=O)/C2=N\S(=O)(=O)c2cccs2)cc1	-19.0%	-32.1%	?	50.1µM*	?	?	75.7*
Clc1cccc(CN2CCSCC2)c1	-14.6%	0.1%	-10.8%	-7.5%	-2.2	-0.7%	nt
O=C(NN1C(=O)C2CC=C(Cl)CC2C1=O)c1ccncc1 (stereo unspecified)	50.1µM*	?	39.8µM*	10µM*	?	3.16µM*	60.1*
Cc1cc(C(=O)O)ccc1-c1ccc(CO)o1	-19.5%	-10.0%	-14.2%	3.4%	-2.2	4.0%	nt
O=C(Nc1ccc(C(=O)OCc2cc(=O)n3ccsc3n2)cc1)c1cccc(F)c1	-7.0%[60.1 µM]	nt	16.8%	-16.9%	nt	-17.3%	nt
